Molecules are shown by their SMILES. Hit rate of the full screen: of about 220,000 compounds, about 750 (0.34%) were called active. What follows is part of a selection rich in actives, with near analogues and random picks from the rest. Values without a mark were called inactive. Rule as the data show it: active = response below about 60% or above about 140%; inactive = in between.

Chain of Guanine nucleotide-binding protein G(o) subunit alpha (Homo sapiens) (P09471 whole entry, looked up): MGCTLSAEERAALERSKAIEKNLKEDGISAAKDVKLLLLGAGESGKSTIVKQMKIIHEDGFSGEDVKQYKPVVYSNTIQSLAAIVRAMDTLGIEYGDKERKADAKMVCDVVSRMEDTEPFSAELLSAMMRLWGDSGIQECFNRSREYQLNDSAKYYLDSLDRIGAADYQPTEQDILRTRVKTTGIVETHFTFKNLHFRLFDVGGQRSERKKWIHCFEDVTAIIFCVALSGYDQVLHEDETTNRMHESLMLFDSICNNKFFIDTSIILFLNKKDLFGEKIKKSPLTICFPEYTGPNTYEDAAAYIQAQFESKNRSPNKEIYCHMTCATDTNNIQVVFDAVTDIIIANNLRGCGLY

The experiment concerns the target Guanine nucleotide-binding protein G(o) subunit alpha (Homo sapiens) (UniProt P09471). The experiment is described as follows: RGS8-Galphao binding modulators, primary screen, biochemical, multiplexed bead flow cytometry (AID 1423).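 Also: Galphao activated as the GDP aluminium fluoride complex binding bead-coupled RGS8.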 The note with it: at 10 µM, actives lie on both sides. (Flow cytometry measures light scatter and fluorescence of single cells or particles in a stream.)
Turning to `CCCn1cc(SCC(N)=O)c2ccccc21`, the response (percent of control binding) is 90.4%.

On to `CONC(=O)c1cc(OCC(F)(F)F)ccc1OCC(F)(F)F`, for which the response (percent of control binding) is 103%.

As to `COc1ccc(S(=O)(=O)N2CCCCCC2)cc1C(=O)OCC(=O)Nc1cc(C)on1`, the response (percent of control binding) is 100%.

As to `O=C(NC1CCCCC1)C1CCCN(S(=O)(=O)c2ccc(Br)s2)C1` (configuration not stated), the response (percent of control binding) is 96.9%.

For the compound `Cc1cccc(C)c1OCC(O)CN1CCCCC1` (configuration not stated), the response (percent of control binding) was 99.3%.

Consider `CC1=CC2=NC(=O)/C(=C/c3coc4ccccc4c3=O)C(=N)N2O1`, for which the response (percent of control binding) is 108%.

Regarding `O=S(=O)(c1ccc(Br)cc1)c1nc(-c2ccccc2)oc1NCc1cccnc1`, the response (percent of control binding) is 103%.

For the compound `COc1ccc(C2=NOC(COC(=O)c3ccc4ccccc4n3)C2)cc1` (configuration not stated), the response (percent of control binding) was 101%.

As to `CC(C)Cc1nc(Nc2ccc(S(=O)(=O)N3CCCC3)cc2)c2nnn(Cc3ccccc3)c2n1`, the response (percent of control binding) is 141% [activator] (active).

For the compound `Cc1nnc(-c2ccc(Oc3ccc(C)c(C)c3)c([N+](=O)[O-])c2)o1`, the response (percent of control binding) is 99.2%.

As for `COc1ccc(N=C(C)c2sc3ccccc3c2O)cc1`, the response (percent of control binding) is 97.2%.

`CCOC(=O)CNc1nc2ccccc2n2c(C)nnc12`: the response (percent of control binding) was 99.9%.

On to `Cn1c(=O)c2c(n(Cc3ccccc3)c1=O)NC(=O)C2CC(=O)N1CCc2ccccc2C1` (configuration not stated), for which the response (percent of control binding) is 12.1% (active).

With `CCCC(=O)N=c1sc2cccc(F)c2n1C`, the response (percent of control binding) was 37.2% (active).

With `O=C(O)c1ccc2c3c(cccc13)C(=O)N(OS(=O)(=O)c1ccccc1)C2=O`, the response (percent of control binding) is 98.5%.

Turning to `Cc1ccc(NC(=O)CNCc2ccccn2)cc1S(=O)(=O)N(C)C`, the response (percent of control binding) is 97.7%.

On to `C[C@H](NC(=O)c1ccccc1Cl)C(=O)OCCOc1cccc(Cl)c1`, for which the response (percent of control binding) was 105%.

Turning to `O=C(CCSc1ccccc1)N1CCN(c2ccccc2F)CC1`, the response (percent of control binding) was 99.9%.

On to `CCOc1ccccc1NC(=O)CCN1CCN(S(=O)(=O)c2ccc(OC)cc2)CC1`, for which the response (percent of control binding) is 99.6%.

For `CCC(=O)N1CCC(C(N)=O)(N2CCCCC2)CC1`, the response (percent of control binding) is 163% [activator] (active).

Take `CC[C@H]1OC(=O)[C@H](C)[C@@H](O[C@H]2C[C@@](C)(OC)[C@@H](O)[C@H](C)O2)[C@H](C)[C@@H](O[C@@H]2O[C@H](C)C[C@H](N(C)C)[C@H]2O)[C@](C)(O)C[C@@H](C)[C@@H]2N[C@@H](COCCOC)O[C@H]([C@H]2C)[C@]1(C)O`: the response (percent of control binding) was 85.8%.

Regarding `CN(C)S(=O)(=O)c1cccc(NC(=O)COC(=O)/C=C/c2cccs2)c1`, the response (percent of control binding) was 102%.

For the compound `Cc1ccc(Cn2ccc(NC(=O)c3cc(C(C)C)on3)n2)cc1`, the response (percent of control binding) was 55.8% (active).

Take `O=C(CN1CCOCC1)Nc1ccccc1`: the response (percent of control binding) was 145% [activator] (active).

In the case of `O=C(CSc1ncn[nH]1)Nc1nsc(-c2ccccc2)n1`, the response (percent of control binding) was 79%.

With `O=C(COC(=O)/C=C/c1ccc2c(c1)OCO2)NC1CCS(=O)(=O)C1` (configuration not stated), the response (percent of control binding) is 99.8%.

In the case of `Cn1cc(CCC(=O)N2CCCC(C(=O)c3ccc(C(C)(C)C)cc3)C2)cn1` (configuration not stated), the response (percent of control binding) was 98.1%.

For `CCOC(=O)C1=C(c2ccccc2)N=C2SCC(=O)N2C1c1ccc(O)c(OC)c1` (configuration not stated), the response (percent of control binding) is 144% [activator] (active).

Turning to `O=C(Nc1ccn(Cc2ccccc2)n1)c1cccc(F)c1`, the response (percent of control binding) was 103%.

Turning to `Cc1c(C(=O)Nc2ccccc2Cl)oc2ccc(S(=O)(=O)N3CCC4(CC3)OCCO4)cc12`, the response (percent of control binding) was 105%.

For `CS(=O)(=O)N(Cc1ccccc1)c1ccc(C(=O)NN=C2CCCCCC2)cc1`, the response (percent of control binding) is 103%.

For the compound `O=C(CN1CCCCCC1)N1c2ccccc2Sc2ccc(C(F)(F)F)cc21`, the response (percent of control binding) was 107%.

Consider `O=Cc1ccc(OCc2cn3ccccc3n2)cc1`, for which the response (percent of control binding) was 101%.

Take `O=C(COc1ccccc1)N1CCc2ccccc2C1`: the response (percent of control binding) was 101%.

`CN1CCN(S(=O)(=O)c2ccc(N3CCN(S(=O)(=O)c4cccs4)CC3)nc2)CC1`: the response (percent of control binding) was 100%.

On to `Cc1cccc(C(=O)NNC(=O)c2cccc([N+](=O)[O-])c2)c1`, for which the response (percent of control binding) was 101%.

In the case of `COc1ccc(CNC(=O)C2CCC(CNc3c(N4CCOCC4)c(=O)c3=O)CC2)cc1` (configuration not stated), the response (percent of control binding) is 103%.

As for `CC(OC(=O)c1ccc2ccccc2n1)C(=O)c1ccccc1` (configuration not stated), the response (percent of control binding) is 103%.

In the case of `CC(=O)n1cc([C@@H]2C=C(C(=O)N3CCN(Cc4ccc5c(c4)OCO5)CC3)O[C@H](OCc3ccc(CO)cc3)C2)c2ccccc21`, the response (percent of control binding) was 102%.

Take `Cc1cc(=O)[nH]c(SCC(=O)Nc2ccc(Br)cc2)n1`: the response (percent of control binding) was 93.2%.

`COc1ccc(/C(O)=C2\C(=O)C(=O)N(Cc3ccco3)C2c2ccc(OC)cc2OC)cc1` (configuration not stated): the response (percent of control binding) was 98.3%.

`CC(=O)c1cc2c(cc1NC(=O)CN1CCCCCC1)OCO2`: the response (percent of control binding) was 111%.

As for `COCCCN1C(=O)C(=O)/C(=C(/O)c2ccc3c(c2)CC(C)O3)C1c1cccnc1` (configuration not stated), the response (percent of control binding) is 89.7%.

On to `O=C(CSc1nc2ccc(Nc3nc(N4CCOCC4)nc(N4CCOCC4)n3)cc2s1)NCc1ccco1`, for which the response (percent of control binding) is 98.3%.

Take `CC(=O)Nc1ccc(N2C(=O)CCC2=O)cc1C`: the response (percent of control binding) was 100%.

In the case of `Cc1ccc(N2C(=O)C3CC3C2=O)cc1` (configuration not stated), the response (percent of control binding) was 101%.

`C=CCNC(=O)COC(=O)c1ccccc1C(=O)N(C)C1CCCCC1`: the response (percent of control binding) was 103%.

Take `Cc1c(NC(=O)C(=O)N/N=C/c2cccs2)c(=O)n(-c2ccccc2)n1C`: the response (percent of control binding) was 103%.

With `Cc1onc(-c2ccc(Cl)cc2)c1-c1ccnn1S(=O)(=O)c1ccc(Cl)cc1`, the response (percent of control binding) was 98.9%.

`COc1ccccc1C(=O)n1nc(-c2ccccc2)nc1N`: the response (percent of control binding) was 101%.

`Cc1ccccc1Cn1nc(C)c(NC(=O)C(F)(F)F)c1C`: the response (percent of control binding) was 106%.

On to `CCOc1ccccc1NC(=O)c1cc(S(=O)(=O)N2CCC3(CC2)OCCO3)ccc1F`, for which the response (percent of control binding) was 33% (active).

Regarding `COc1ccc(CC(=O)N[C@@H](CCSC)c2nc3ccccc3[nH]2)cc1`, the response (percent of control binding) was 106%.

Turning to `CCN(CC)CCNCC(=O)Nc1ccc(Oc2ccccc2)cc1`, the response (percent of control binding) is 99.5%.

`CCOC(=O)NNc1cc(C(F)(F)F)ccn1`: the response (percent of control binding) is 133%.

In the case of `OC(c1nc2ccccc2[nH]1)C(O)C(O)C(O)c1nc2ccccc2[nH]1` (configuration not stated), the response (percent of control binding) was 100%.

Take `O=C(Oc1ccccc1C(=S)N1CCCCC1)c1cc([N+](=O)[O-])cc([N+](=O)[O-])c1`: the response (percent of control binding) is 95.2%.

As for `CC(C)CCNC(=O)C1CCC(CNc2c(N3CCC(C)CC3)c(=O)c2=O)CC1` (configuration not stated), the response (percent of control binding) was 99.2%.

Turning to `NC(=O)C1(N2CCCCC2)CCN(C2CC(=O)N(Cc3ccc(N4CCCC4=O)cc3)C2=O)CC1` (configuration not stated), the response (percent of control binding) is 97.6%.

Consider `CCOC(=O)c1c(/N=C/C2C(=O)CC(C)(C)CC2=O)sc(C)c1C`, for which the response (percent of control binding) was 113%.

For `Cc1nc2cc(NC(=O)Nc3cccc(F)c3)ccc2n1C`, the response (percent of control binding) was 97.9%.

For the compound `Nc1nnn(CC(=O)N/N=C/c2ccccc2)n1`, the response (percent of control binding) is 99.3%.

Take `Cc1cc(=O)oc2cc(OCCC[n+]3ccccc3)ccc12`: the response (percent of control binding) is 101%.

For the compound `COc1ccc(NC(=S)NCC2CCN(c3ccc(OC)cc3)C2)cc1` (configuration not stated), the response (percent of control binding) is 97.5%.

With `Cc1cccc(C)c1NC(=O)Nc1ccccc1-n1ccnc1`, the response (percent of control binding) was 101%.

For `CCOc1cc(NC(=O)c2ccccn2)c(OCC)cc1NC(=O)c1ccc(OC)cc1`, the response (percent of control binding) is 103%.

Take `Cc1ccccc1OCC(O)CN1CCN(c2ccccn2)CC1` (configuration not stated): the response (percent of control binding) was 99.3%.

Regarding `COc1ccccc1CCNC(=O)CSc1nnc2ccc(-c3cccnc3)nn12`, the response (percent of control binding) was 92.2%.

On to `COc1ccc(CC(=O)N/N=C(\C)c2ccccn2)cc1`, for which the response (percent of control binding) is 72.6%.

With `CC(C)NC(=O)c1ccc(Sc2ccccc2)c([N+](=O)[O-])c1`, the response (percent of control binding) is 103%.

Take `CCOC(=O)C1=C(C)NC(=O)N(C(C)=O)C1c1ccc(Cl)cc1` (configuration not stated): the response (percent of control binding) is 103%.

As to `COC(=O)c1cc(NC(=O)C2C3C=CC(C3)C2C(=O)O)cc(C(=O)OC)c1` (configuration not stated), the response (percent of control binding) was 100%.

In the case of `Cc1cc(C)n(CC(O)CN(c2ccccc2)S(=O)(=O)c2ccc3ccccc3c2)n1` (configuration not stated), the response (percent of control binding) is 15% (active).

Consider `COc1ccc(OC)c(-n2c(-c3ccn[nH]3)n[nH]c2=S)c1`, for which the response (percent of control binding) was 98.6%.

Consider `CCN(CC(=O)NCc1cccs1)C(=O)c1ccccc1F`, for which the response (percent of control binding) is 99.2%.

For `NS(=O)(=O)c1ccc(CCNC(=O)c2ccc(Cl)cc2[N+](=O)[O-])cc1`, the response (percent of control binding) was 102%.

With `COc1ccc(C(=O)NNS(=O)(=O)c2ccc(C)cc2)cc1`, the response (percent of control binding) is 101%.

For the compound `CC(C)(C)CN1C(=O)C(=O)NC[C@H]1Cc1cccc2ccccc12`, the response (percent of control binding) is 96.5%.

Take `C=CCn1c(Cn2nnc3ccccc32)nnc1SCC(=O)N/N=C/c1cc(Br)cc(OC)c1O`: the response (percent of control binding) was 5.17% (active).

With `CCOC(=O)N1CCN(C(=O)COc2ccc(Cl)cc2C)CC1`, the response (percent of control binding) was 101%.

`O=C(NCc1ccc(F)cc1)C1CCC(CNc2c(N3CCOCC3)c(=O)c2=O)CC1` (configuration not stated): the response (percent of control binding) is 8.33% (active).

For `COc1ccc(COCC(O)CN2CCC(C(N)=O)CC2)cc1` (configuration not stated), the response (percent of control binding) is 104%.

As to `Cc1ccc(NC(=O)NCC(c2cccnc2)N2CCOCC2)cc1` (configuration not stated), the response (percent of control binding) was 103%.

In the case of `CCCc1ccc(C(=O)[C@@H]2[C@@H](C(C)=O)N3c4ccc(F)cc4C=C[C@@H]3[C@@]23C(=O)Nc2ccccc23)cc1`, the response (percent of control binding) is 94.4%.

In the case of `C=CCOC(=O)C1=C(C)N=C2SCCC(=O)N2C1/C=C/c1ccccc1OC` (configuration not stated), the response (percent of control binding) was 92.4%.

Consider `COc1cccc(C(=O)NNC(=O)c2ccccc2Br)c1`, for which the response (percent of control binding) was 107%.

Consider `CN1CCN(C(CNS(=O)(=O)c2cccs2)c2cccnc2)CC1` (configuration not stated), for which the response (percent of control binding) was 10.6% (active).

Regarding `Oc1ccc(-c2onc3ccc(Cl)cc23)cc1`, the response (percent of control binding) was 144% [activator] (active).

`O=C1CCC(=O)N(O)CCCCCNC(=O)CCC(=O)N(O)CCCCCNC(=O)CCC(=O)N(O)CCCCCN1`: the response (percent of control binding) is 55.9% (active).

`Clc1ccc2nc(-c3ccccc3)nc(C(Cl)Cl)c2c1`: the response (percent of control binding) was 94.2%.

On to `O=C(CN1CCOCC1)Nc1ccc(NC(=O)CN2CCOCC2)c(Cl)c1`, for which the response (percent of control binding) is 100%.

On to `CCCCC(CC(C)O)c1n[nH]c(=S)n1-c1ccccc1` (configuration not stated), for which the response (percent of control binding) was 108%.

Source of the values: PubChem BioAssay AID1423 (NMMLSC, 2008).
